The nature of assay [1]: HPAF-II 24hr Apoptosis Induction qHTS against the NCATS CANVASS Library (AID 1347356). The method in brief: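 Apoptosis induction in HPAF-II pancreatic cancer cells is measured as caspase-3/7 luminescence after a 24-hour exposure to compounds.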
A short description of assay [2]: HEK293 18hr Apoptosis Induction qHTS against the NCATS CANVASS Library (AID 1347357). The method in brief: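 HEK293 cells (500 per well, DMEM with 10% FBS) were treated with natural products, incubated 18 hours at 37 degrees C, then caspase-3/7 activity was read by Caspase-Glo luminescence after 15 min at room temperature.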
Assay [3] in a line: HPAF-II 12hr Apoptosis Induction qHTS against the NCATS CANVASS Library (AID 1347358). The method in brief: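 Apoptosis in HPAF-II pancreatic cancer cells is scored as caspase 3/7 luminescence following a 12-hour exposure to an 11-point compound series.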
A short description of assay [4]: HEK293 24hr Apoptosis Induction qHTS against the NCATS CANVASS Library (AID 1347359). Put shortly:
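HEK293 cells, 500 per well, exposed to an 11-point compound series for 24 hours at 37 degrees C. Caspase 3/7 activity read by Caspase-Glo luminescence (DEVD substrate) after 15 min at room temperature.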

The nature of assay [5]: HPAF-II 18hr Apoptosis Induction qHTS against the NCATS CANVASS Library (AID 1347360). The method in brief:
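HPAF-II cells (500/well, DMEM + 10% FBS) were exposed to compounds for 18 hours at 37 degrees C. Caspase-3/7 activity was then read by Caspase-Glo 3/7 luminescence after 15 min at room temperature.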

Assay [6] in a line: HEK293 12hr Apoptosis Induction qHTS against the NCATS CANVASS Library (AID 1347361). Put shortly:
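Read-out: Caspase-Glo 3/7 luminescence (DEVD substrate), 15 min RT. Preceded by 12 h compound exposure of HEK293, 500 cells/well, 11-pt qHTS titration; doxorubicin titration as control.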

In assay [7] the target is Luciferin 4-monooxygenase (Photinus pyralis) (UniProt P08659). The experiment in a line: Firefly luciferase counterscreen qHTS: Assay Interference Panel against the NCATS CANVASS Library (AID 1347363). Further: potency means the concentration at half of the fitted maximal effect. Put shortly:
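Purified P. pyralis luciferase (0.04 ug/mL, 4x reagent) added to Tris-acetate buffer with 0.013 mM D-luciferin, 0.013 mM ATP and 13.3 mM Mg-acetate; compounds preincubated 15 min, then luminescence read after 5 min, RT.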

Assay [8] can be described thus: qHTS for ATAD5 Agonist screened against the NCATS CANVASS Library (AID 1347367).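 Further: luciferase reporter driven by ATAD5 which rises upon DNA damage.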 Put shortly: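 HEK293T cells stably carrying an ATAD5-controlled luciferase reporter (2000 cells/well) attached for 5 hr, then received compounds in an 11-point series for 16hr at 37C. Luminescence was read after a 30 min room-temperature reagent step.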
Assay [9] is described as follows: J3T Cancer Cell Toxicity qHTS against the NCATS CANVASS Library (AID 1347371). Further: potency means the concentration at half of the fitted maximal effect. Put shortly: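 Viability of the J3T glioma line from dog is scored by ATP luminescence after a 72 hr incubation with natural products.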
Assay [10] deals with Nuclear receptor subfamily 1 group I member 3 (Homo sapiens) (UniProt Q14994). The experiment in a line: qHTS for Constitutive Androstane Receptor (CAR) Agonist screened against the NCATS CANVASS Library (AID 1347373).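 Further: every well also contained 1.5 µM PK11195 alongside the test compound.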 Further: potency means the concentration at half of the fitted maximal effect. The method in brief: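 CAR agonism is scored as CYP2B6-promoter luciferase induction in a double-stable transfected HepG2 line, where 1.5uM PK11195 is included in each well. Compounds were tested over a 24hr exposure.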

The nature of assay [11]: qHTS for Hypoxia signaling pathway (HIF-1) agonists against the NCATS CANVASS Library (AID 1347375). Put shortly:
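Inducers of HIF-1 signaling were detected in ME-180 cells bearing an HRE-driven beta-lactamase reporter after 17 h compound exposure. Activity came from CCF4-AM FRET emission ratio (460/530 nm) in qHTS format.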

A short description of assay [12]: 10-beta competent E. coli microbial cell viability qHTS against the NCATS CANVASS Library (AID 1347376). Further: series mostly up to about 46 µM. Put shortly:
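Cytotoxicity toward competent E. coli is scored from cellular ATP content via BacTiter-Glo luminescence following overnight compound exposure at 37C, 5% CO2.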

Assay [13] is described as follows: Inflammasome Signaling qHTS Counterscreen: IL-1-beta AlphaLISA counterscreen against the NCATS CANVASS Library (AID 1347381).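 Further: cell-free check with purified IL-1β in medium and no THP-1 cells; series mostly up to about 57 µM.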 Put shortly: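 To flag interference with the AlphaLISA read-out, a known amount of purified IL-1-beta (4 pg) replaced cell supernatant. Detection used anti-IL-1-beta acceptor beads, biotinylated antibody and streptavidin donor beads at room temperature.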

A short description of assay [14]: Cytotoxicity qHTS for assessment of Hepg2 cells membrane integrity screened against the NCATS CANVASS Library (AID 1347387). The method in brief:
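Fluorescence proportional to lysed-cell number, from LDH leaking out of HepG2 cells exposed 5 hr at 37C to 0.59 nM - 46 uM compound (11-point qHTS), is measured after 10 min with CytoTox-ONE.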

Assay [15] is described as follows: Redox Reaction Profiling qHTS: Assay Interference Panel against the NCATS CANVASS Library (AID 1347401). Put shortly:
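Compounds in 11-point series incubated with 5 uM resazurin and 200 uM DTT in 50 mM HEPES pH 7.3, 50 mM NaCl. Resorufin fluorescence (Ex 525/Em 598) read before and after 15 min in the dark.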

Structures are written as SMILES. Results filed as inconclusive are left out. The source made the active and inactive calls. The call rests on the fitted dose curve; in most records, active means well fitted curve in the direction sought with a large enough effect; inconclusive means small, poorly fitted or top-dose-only effect, or another doubt; inactive means no such curve, though single readings can be large; an effect the other way counts as inactive or inconclusive. Starred links: 1 amine or outer side, 2 acyl side, 3 side chain; linkers in the order of their positions; H or OH if unused. Positions of bridges follow the written chain, without caps; N, C: chain ends. Non-standard residues stand in square brackets, D forms with d. Residues, ends and D or L forms follow the SMILES beside them. ξ: configuration not given here. *: point of attachment. X3 = C[C@@H](Oc1ccc([C@H](N[*:1])C(=O)[*:2])cc1)[C@]1(/C=C\C(=O)[*:3])CO1; d(aIle) = CC[C@H](C)[C@@H](N)C(=O)O; X2 = CC(C)[C@@H](O)C(C)C(=O)*; ξNMeF = CNC(Cc1ccccc1)C(=O)O; ξT = CC(O)C(N)C(=O)O; ξS = NC(CO)C(=O)O

Nuclear receptor subfamily 1 group I member 3 (Homo sapiens), sequence (Q14994 whole entry, looked up): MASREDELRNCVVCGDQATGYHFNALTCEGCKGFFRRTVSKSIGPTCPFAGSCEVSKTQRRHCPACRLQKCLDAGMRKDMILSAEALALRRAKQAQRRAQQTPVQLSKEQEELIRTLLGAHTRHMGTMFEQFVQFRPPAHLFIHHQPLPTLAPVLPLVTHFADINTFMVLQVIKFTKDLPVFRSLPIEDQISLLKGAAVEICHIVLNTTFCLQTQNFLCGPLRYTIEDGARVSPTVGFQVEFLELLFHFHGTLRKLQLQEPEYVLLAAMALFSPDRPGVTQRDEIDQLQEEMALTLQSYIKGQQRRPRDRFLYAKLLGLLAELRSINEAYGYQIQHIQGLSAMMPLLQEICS
Luciferin 4-monooxygenase (Photinus pyralis), sequence (P08659 whole entry, looked up): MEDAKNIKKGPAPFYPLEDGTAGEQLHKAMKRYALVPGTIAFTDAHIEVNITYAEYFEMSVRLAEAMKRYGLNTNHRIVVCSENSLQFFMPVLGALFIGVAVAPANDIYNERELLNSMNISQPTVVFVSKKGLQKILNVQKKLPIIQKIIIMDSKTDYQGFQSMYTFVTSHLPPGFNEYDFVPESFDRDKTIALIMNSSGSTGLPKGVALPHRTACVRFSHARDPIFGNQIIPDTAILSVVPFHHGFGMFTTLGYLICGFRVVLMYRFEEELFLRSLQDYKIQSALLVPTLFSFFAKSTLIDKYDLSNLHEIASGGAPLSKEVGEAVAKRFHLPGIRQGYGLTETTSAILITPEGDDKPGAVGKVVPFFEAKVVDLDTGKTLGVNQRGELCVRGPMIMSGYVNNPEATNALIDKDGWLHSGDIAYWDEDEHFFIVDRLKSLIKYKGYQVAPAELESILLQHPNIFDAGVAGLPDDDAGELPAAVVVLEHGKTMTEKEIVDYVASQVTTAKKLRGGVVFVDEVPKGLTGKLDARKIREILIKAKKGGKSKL

`CO[C@H]1[C@H](O[C@H]2CC[C@]3(C=O)[C@H]4CC[C@]5(C)[C@@H](C6=CC(=O)OC6)CC[C@]5(O)[C@@H]4CC[C@]3(O)C2)O[C@H](C)[C@H](O)[C@@H]1OC`: the call in assay [1], in assay [2], in assay [3], in [4], in assay [5] and in assay [6] was inactive. Further, the result in [11], in assay [12], in assay [13] and in assay [14] was inactive. For the same molecule, the Potency result in assay [7], in [8], in [10] and in assay [15] was “inactive” throughout. The Potency in [9] was 0.372 µM (active).
`CC[C@]12C=CCN3CC[C@]4(C(=C(C(=O)OC)C1)Nc1ccccc14)[C@@H]32`: the molecule was called inactive in [1], in assay [2], in assay [3], in assay [4], in assay [5] and in [6]. Moreover, the call in assay [11], in [12], in assay [13] and in assay [14] was inactive. Also, the Potency entry in assay [7], in assay [8], in assay [9], in [10] and in [15] was “inactive” throughout.
For `c1ccc2nc3c(cc2c1)[nH]c1ccccc13`, the molecule was classed as inactive in assay [1], in assay [2], in assay [3], in [4], in assay [5] and in [6]. Also, the result in assay [11], in assay [12], in assay [13] and in assay [14] was inactive. Further, the Potency in assay [7] was 1.72 µM (active); in assay [10] it was 18.6 µM (active). The Potency result in [8], in [9] and in assay [15] was “inactive” in each case.
`C/C=C1/CN2CC[C@]34C(=C(C(=O)OC)[C@H]1C[C@H]23)Nc1ccccc14`: the result in [1], in assay [2], in [3], in [4], in assay [5] and in assay [6] was inactive. For the same molecule, the call in [11], in [12], in assay [13] and in assay [14] was inactive. The Potency result in [7], in [8], in assay [9], in assay [10] and in assay [15] was “inactive” each time.
Turning to `CO[C@@H](/C=C/CC/C=C/C(=O)O)[C@@H](O)[C@H](C)/C=C(\C)[C@H](O)[C@H](C)C(=O)CCCC1CC(=O)NC(=O)C1`, the result in [1], in assay [2], in assay [3], in assay [4], in assay [5] and in [6] was inactive. In addition, the molecule was called inactive in assay [11], in [12], in [13] and in [14]. Further, the Potency result in [7], in [8], in [9], in [10] and in assay [15] was “inactive” throughout.
As to `C=C[C@]12C=CCN3CC[C@@]4(c5ccccc5NC(=O)[C@@H]4C1)[C@@H]32`, the result in assay [1], in assay [2], in assay [3], in assay [4], in assay [5] and in [6] was inactive. In addition, the outcome in assay [11], in assay [12], in [13] and in assay [14] was inactive. Further, the Potency result in assay [7], in [8], in assay [9], in [10] and in assay [15] was “inactive” each time.
As for `CC(C)CC1C(=O)O[C@H](C(C)C)C(=O)N(C)C(CC(C)C)C(=O)O[C@@H](C(C)C)C(=O)N(C)C(CC(C)C)C(=O)O[C@H](C(C)C)C(=O)N(C)C(CC(C)C)C(=O)O[C@@H](C(C)C)C(=O)N1C` (some centres undefined), the molecule was called inactive in [1], in assay [2], in assay [3], in assay [5], in [6] and in assay [11]. Besides, the outcome in [12], in assay [13] and in assay [14] was inactive. Moreover, the Potency entry in assay [7], in assay [8], in [9], in assay [10] and in assay [15] was “inactive” in each case.
As to `C1=C2CCCN[C@H]2C2CC1[C@H]1CCCCN1C2` (some centres undefined), the result in assay [1], in assay [2], in assay [3], in assay [4], in assay [5] and in [6] was inactive. The molecule was called inactive in assay [11], in assay [12], in assay [13] and in [14]. For the same molecule, the Potency result in assay [7], in assay [8], in [9], in [10] and in [15] was “inactive” in each case.
As to `C=C[C@H]1CN2CCc3c([nH]c4cccc(OC)c34)[C@@H]2C[C@@H]1/C(=C\OC)C(=O)OC`, the call in assay [1], in assay [2], in [3], in [4], in assay [5] and in assay [6] was inactive. The outcome in assay [11], in [12], in [13] and in assay [14] was inactive. Besides, the Potency entry in [7], in assay [8], in assay [9], in assay [10] and in assay [15] was “inactive” in each case.
In the case of `C[C@]12CC(O)C3[C@@H](CC[C@@H]4C[C@@H](O)CC[C@]34CO)[C@@]1(O)CC[C@@H]2C1=CC(=O)OC1` (some centres undefined), the molecule was called inactive in assay [1], in assay [2], in assay [3], in assay [4], in [5] and in [6]. For the same molecule, the outcome in assay [11], in assay [12], in assay [13] and in [14] was inactive. For the same molecule, the Potency entry in assay [7], in [8], in assay [10] and in [15] was “inactive” throughout. Also, the Potency in [9] was 10.5 µM (active).
For the molecule `CCCCC1CC[C@H]2CCCC(CCC)N12` (some centres undefined), the outcome in assay [1], in assay [2], in assay [3], in assay [4], in [5] and in assay [6] was inactive. Also, the molecule was classed as inactive in [11], in assay [12], in assay [13] and in assay [14]. The Potency result in [7], in [8], in assay [9], in assay [10] and in assay [15] was “inactive” in each case.
`CC[C@H](C)[C@H]1NC(=O)[C@@H](NC(=O)C(C)[C@H](O)C(C)C)[C@@H](C)OC(=O)C2COC(=O)CNC(=O)/C=C\[C@]3(CO3)[C@@H](C)Oc3ccc(cc3)[C@H](NC1=O)C(=O)N(C)C(Cc1ccccc1)C(=O)NC(C(C)O)C(=O)N2` (some centres undefined) (X2-T[d(aIle)][X3][ξNMeF][ξT][ξS]; ester 1-C; linker 3-6 via G): the call in assay [1], in assay [2], in assay [3], in [4], in [5] and in assay [6] was inactive. Further, the result in [11], in [12], in [13] and in assay [14] was inactive. Besides, the Potency entry in assay [7], in assay [8], in [9], in assay [10] and in assay [15] was “inactive” each time.

(Values after PubChem BioAssay (NCATS).)
